# According to PubChem BioAssay (NCI):
# This is part of a sample that, as a whole, favours compounds with a hit. Of some 79,000 tested, about 15% had one in any assay. Values without a mark were called inactive. The source made the active and inactive calls. Rule as the data show it: active = growth inhibition above about 70%; inactive = the rest.
# Experiments:
# [1] = NCI Yeast Anticancer Drug Screen. Data for the rad50 strain (AID 155);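 also: 0% = growth of vehicle-only cultures of the same strain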; details: S. cerevisiae rad50 strain growth inhibition, hits give high values
# In short: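 Vehicle-treated cultures provide the reference for the growth inhibition reported for compound-exposed, repair-deficient yeast.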
# [2] = NCI Yeast Anticancer Drug Screen. Data for the mec2-1 strain (AID 157); details: S. cerevisiae mec2-1 strain, hits give high values
# In short: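 Readout is yeast growth inhibition, normalised to vehicle-treated controls, in the mec2-1 strain exposed to compound.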
# [3] = NCI Yeast Anticancer Drug Screen. Data for the sgs1 mgt1 strain (AID 161);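 also: 0% = growth of cultures given vehicle only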; details: S. cerevisiae sgs1 mgt1 strain, hits give high values
# In short: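 Yeast cells carrying a defined DNA-repair defect were exposed to test compounds. Growth inhibition was measured relative to vehicle-treated controls.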
# [4] = NCI Yeast Anticancer Drug Screen. Data for the cln2 rad14 strain (AID 165);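 also: 0% = growth equal to vehicle treated cultures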; details: S. cerevisiae cln2 rad14 strain, hits give high values
# In short: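 Relative to vehicle controls, growth inhibition of compound-treated cln2 rad14 yeast was recorded.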
# [5] = NCI Yeast Anticancer Drug Screen. Data for the bub3 strain (AID 167); details: S. cerevisiae bub3 mutant strain, hits give high values
# In short: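 Mutant yeast screening strain plus compound; vehicle-treated cultures serve as the 0% inhibition reference.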
# [6] = NCI Yeast Anticancer Drug Screen. Data for the mlh1 rad18 strain (AID 175); details: S. cerevisiae mlh1 rad18 strain growth inhibition, hits give high values
# In short: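 Test agents were incubated with a yeast strain of defined genotype (DNA damage repair defect). Inhibition of growth was derived by comparison with vehicle-exposed cultures.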
# [7] = at 5.0 µM (retest, dose inferred, filed as 0.5)
# [8] = at 50.0 µM (retest, dose inferred, filed as 5.0)
Compound,"growth inhibition [1, 7]","growth inhibition [1, 8]",growth inhibition ([1]; at 50.0 µM),"growth inhibition [2, 7]","growth inhibition [2, 8]",growth inhibition ([2]; at 50.0 µM),"growth inhibition [3, 7]","growth inhibition [3, 8]",growth inhibition ([3]; at 50.0 µM),"growth inhibition [4, 7]","growth inhibition [4, 8]",growth inhibition ([4]; at 50.0 µM),"growth inhibition [5, 7]","growth inhibition [5, 8]",growth inhibition ([5]; at 50.0 µM),"growth inhibition [6, 7]","growth inhibition [6, 8]",growth inhibition ([6]; at 50.0 µM)
N#C/C(=N\Nc1ccc(Cl)cc1)C(=O)C1CC1,59%,62%,86.4% (active),41%,46%,77.5% (active),58%,70% (active),85.7% (active),55%,55%,85.5% (active),51%,78% (active),77.4% (active),62%,69%,82% (active)
CCC(=O)c1cc([N+](=O)[O-])c(Br)s1,99% (active),99% (active),99.7% (active),99% (active),100% (active),99.6% (active),100% (active),100% (active),99.6% (active),99% (active),99% (active),98.8% (active),100% (active),99% (active),99.5% (active),99% (active),99% (active),99.5% (active)
CCCCCCCCCCCCCCCCCC1=NCCCN1CCO,7%,6%,96.8% (active),5%,5%,87.5% (active),14%,8%,40%,9%,5%,-41.6%,4%,7%,61.1%,23%,7%,83% (active)
COC(=O)c1ccc(=O)c2nc3/c(=C/O)c(O)cc(=O)c3[nH]c12,98% (active),92% (active),90% (active),99% (active),94% (active),92.1% (active),99% (active),97% (active),91.2% (active),96% (active),96% (active),89.3% (active),99% (active),96% (active),89.5% (active),99% (active),95% (active),39.5%
Oc1ccc(Cl)cc1C(c1cc(Cl)ccc1O)C(Cl)(Cl)Cl,99% (active),99% (active),99.5% (active),99% (active),99% (active),99.6% (active),100% (active),100% (active),99.4% (active),99% (active),99% (active),99.1% (active),100% (active),99% (active),99.5% (active),99% (active),99% (active),99.2% (active)
O=S(=O)(O)c1cnccn1,0%,-4%,91.3% (active),-2%,-3%,98.3% (active),-4%,-3%,87.8% (active),0%,3%,80.8% (active),2%,6%,96.9% (active),1%,-2%,80.9% (active)
O=C(c1ccccc1)C(O)C(Br)(CBr)c1ccccc1 (stereo not given),19%,97% (active),90.7% (active),11%,98% (active),94.5% (active),4%,98% (active),97.3% (active),15%,82% (active),94.8% (active),2%,98% (active),96.8% (active),6%,97% (active),93.7% (active)
O=C(Nc1cccc(C(F)(F)F)c1)Oc1ccc(Cl)c2cccnc12,77% (active),98% (active),89.8% (active),66%,99% (active),91.8% (active),98% (active),99% (active),92.8% (active),90% (active),98% (active),88.9% (active),94% (active),99% (active),91.7% (active),71% (active),99% (active),91.7% (active)
C=C(CO)C(=O)OC1CC(=C)C2CC(O)C(C)C2C2OC(=O)C(=C)C12 (stereo not given),20%,97% (active),86.7% (active),15%,98% (active),52.5%,10%,97% (active),92.5% (active),13%,89% (active),32.4%,9%,97% (active),79.4% (active),26%,98% (active),87.7% (active)
O=[N+]([O-])c1ccc(Oc2ccccc2Cl)c([N+](=O)[O-])c1,13%,96% (active),4.1%,-25%,95% (active),38.1%,27%,97% (active),63.1%,3%,86% (active),17.9%,7%,97% (active),44.7%,29%,97% (active),72.7% (active)
